Screens from PubChem BioAssay.
ssDAF-12 act: S. stercoralis DAF-12 nuclear receptor activators, primary screen, cell-based, luminescence, HEK293, GRIP1 co-expression, lit1-tk-luc. AID 652126, 2013. Nuclear hormone receptor DAF-12 (Strongyloides stercoralis). actives 1% (n = 370,000). activation, % at 6.8 µM. HEK293 ssDAF-12/GRIP1 lit1-tk-luc reporter; % of 3 µM dafachronic acid response;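 active means activation above the mean over all tested compounds plus 3 SD, cut at about 0.9% in these data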
hgDAF12 agonist: H. glycines DAF-12 receptor agonists, primary screen, cell-based, luminescence, HEK293, GAL4 fusion, UAS-luciferase; AID 687014, 2013; actives 1.8% (n = 370,000); HEK293 GAL4-hgDAF12 UAS-luciferase reporter, agonist luminescence; normalized to butyrate control; Nuclear hormone receptor DAF-12 (Heterodera glycines), GAL4 fusion; activation, % at 6.8 µM;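 active means activation above a cutoff set at the mean of all screened compounds plus 3 SD, cut at about 10% in these data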
DAX1 inh-1: DAX1 (NR0B1) inhibitors on StAR promoter, primary screen, cell-based, luminescence, SF-1 (NR5A1), full-length DAX-1. HEK293T StAR-luciferase reporter, SF-1/DAX-1 repression relief. inhibition, % at 6.8 µM. actives 1.1% (n = 370,000). AID 652010, 2013;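 active means inhibition above the mean over all tested compounds plus 3 SD, cut at about 3.6% in these data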;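 further: higher inhibition means more luminescence from relief of DAX-1 repression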
FXN GAA850 act: FXN promoter activators, primary screen, cell-based, luciferase luminescence, HEK293 lucGAA850; activation, % at 6 µM; actives 0.56% (n = 360,000); HEK293 lucGAA850 FXN promoter luciferase reporter, 24 h; percent of 10 µM SAHA response;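 active means activation above the average of all compounds screened plus 3 SD, cutoff fixed separately per campaign, cut at about 7.5% in these data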
DAX1 inh-2: DAX1 (NR0B1) inhibitors, primary screen, cell-based, HEK293, Gal4-DAX1, luciferase luminescence. inhibition, % at 6.75 µM. actives 0.99% (n = 340,000). Nuclear receptor subfamily 0 group B member 1 (Homo sapiens), P51843. HEK293 Gal4-DAX1 luciferase reporter;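 active means inhibition above the mean over all tested compounds plus 3 SD, cut at about 4.2% in these data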;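 further: inhibition shows as a rise in luminescence from relieved DAX1 repression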
Target sequence (P51843 207-470 limits assumed): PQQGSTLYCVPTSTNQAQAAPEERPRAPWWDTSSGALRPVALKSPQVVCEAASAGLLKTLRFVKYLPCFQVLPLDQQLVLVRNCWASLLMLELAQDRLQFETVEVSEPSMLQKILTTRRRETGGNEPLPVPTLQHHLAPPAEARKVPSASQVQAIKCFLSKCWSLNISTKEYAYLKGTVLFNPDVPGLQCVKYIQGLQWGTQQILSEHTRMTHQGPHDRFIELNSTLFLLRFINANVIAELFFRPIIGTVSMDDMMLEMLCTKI
hcDAF12 agonist: H. contortus DAF-12 nuclear receptor activators, primary screen, cell-based, luminescence, HEK293, lit1-tk-luc reporter. HEK293 hcDAF-12 lit1-tk-luc reporter; 0% DMSO, 100% Δ7-dafachronic acid. activation, % at 6.8 µM. actives 1.4% (n = 370,000). AID 652067, 2013;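 active means activation above the mean of all tested compounds plus 3 SD, cut at about 5.5% in these data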
hgDAF12 ag: H. glycines DAF-12 receptor agonists, confirmation, cell-based, luminescence, HEK293, GAL4-LBD fusion; shares compounds with hgDAF12 agonist; HEK293 GAL4-hgDAF12 luciferase reporter, agonist mode; percent of butyrate response; activation, % at 6.8 µM; actives 80% (n = 3,300); AID 743050, 2013;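 active means mean activation over triplicate wells above the hit cutoff derived from the earlier primary screen, cut at about 11% in these data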
LXRb DAF12 ctr: LXR agonists, Gal4 luciferase reporter, confirmation, counter-screen for hgDAF-12 agonist project, cell-based, luminescence, HEK293, H. glycines campaign; 24 h; activation, % at 6.8 µM; shares compounds with hgDAF12 agonist; 3,300 tested, under 10 active;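 active means mean activation of the triplicate above a set limit carried over from the primary screen, none filed active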
Large screens that a line does not name were inactive (follow-up assays come after a bar, where shown). The list is not random: actives were taken first. Their share in the collection is about 4.5%.

CC(C)(C)c1ccc(NC(=O)c2ccc(=O)[nH]n2)cc1	hgDAF12 agonist 17, DAX1 inh-2 5.6 | hgDAF12 ag 14 | LXRb DAF12 ctr inactive
CC1(NC(=O)c2ccc(C#Cc3cccc(F)c3)cn2)COC1	none (no result: FXN GAA850 act, DAX1 inh-2)
CC(=O)c1cccc(NC(=S)NCCC2=CCCCC2)c1	none
CC(=O)c1ccc(NC(=O)c2ccc3snnc3c2)cc1	hgDAF12 agonist 14 | hgDAF12 ag 12 | LXRb DAF12 ctr inactive
O=C(NC(=S)NCc1cccnc1)c1ccccc1F	none
Cn1c(=O)oc2cc(S(=O)(=O)N3CCN(CCO)CC3)ccc21	none (no result: FXN GAA850 act, DAX1 inh-2)
COc1cccc(C(=O)N2CCC(n3nccc3NC(=O)CCOc3ccccc3)CC2)c1	none
CCCCNC(=O)c1cc(-c2ccc(OC)cc2)on1	hgDAF12 agonist 17 | hgDAF12 ag 16 | LXRb DAF12 ctr inactive
Cc1ccc(NC(=O)c2scc3c2CCCC3)cc1	hgDAF12 agonist 23, DAX1 inh-2 4.6, hcDAF12 agonist 6.2 | hgDAF12 ag 15 | LXRb DAF12 ctr inactive
O=C(OCc1ccccc1)N1CCC2CC1c1ccc(N3CCNCC3)cc12 (stereo not given)	hgDAF12 agonist 14 | hgDAF12 ag inactive | LXRb DAF12 ctr inactive
Cc1ccsc1C(=O)NNC(=O)C1CC=CCC1C(=O)O (stereo not given)	ssDAF-12 act 1.4, hgDAF12 agonist 17, DAX1 inh-1 4.2 | hgDAF12 ag inactive | LXRb DAF12 ctr inactive
CCCNC(=O)C[C@H]1C[C@H]2c3cc(NC(=O)Nc4ccc(F)cc4)ccc3O[C@H]2[C@@H](CO)O1	none
COCCCn1cnc2oc3nc4ccccc4nc3c2c1=O	hgDAF12 agonist 15 | hgDAF12 ag 19 | LXRb DAF12 ctr inactive
COc1cccc(NC(=O)N2CC[C@@H]3[C@H]2c2cc(-c4cccc(C#N)c4)ccc2N(C)[C@@H]3CO)c1	none (no result: FXN GAA850 act, DAX1 inh-2)
Cc1cccn2cc(-c3ccc(F)cc3)cc12	none
COc1cccc(S(=O)(=O)Nc2ccc(C(=O)N3CCOCC3)cc2)c1	none
COCCCN=C1NN=C(c2cc(C)n(Cc3ccco3)c2C)CS1	ssDAF-12 act 1.6, hgDAF12 agonist 15 | hgDAF12 ag inactive | LXRb DAF12 ctr inactive
Nc1nc2cc3c(cc2cc1C(=O)NCCc1c[nH]c2ccccc12)OCO3	none (no result: FXN GAA850 act, DAX1 inh-2)
CC(C)(C)n1cnc2cc(NCc3ccc(Br)cc3)ccc21	hgDAF12 agonist 17, DAX1 inh-2 4.2 | hgDAF12 ag 13 | LXRb DAF12 ctr inactive
O=C(Nc1ccc(F)cc1)OCc1cn(Cc2ccc(C(F)(F)F)cc2)nn1	none (no result: FXN GAA850 act, DAX1 inh-2)
COC(=O)c1nn(-c2ccc3c(c2)OCO3)cc1O	none
Oc1sc(C=Nc2ccc(F)cc2)c2ccccc12	none
COc1ccc(CN(C)CC(=O)N(C)CC(=O)Nc2ccccc2Br)cc1F	none
Cc1ccccc1NC(=O)c1cc2ccccn2n1	hgDAF12 agonist 19, hcDAF12 agonist 6.0 | hgDAF12 ag 13 | LXRb DAF12 ctr inactive
COn1c(-c2ccc(Cl)cc2)nc2ncccc21	hgDAF12 agonist 13 | hgDAF12 ag 11 | LXRb DAF12 ctr inactive
Cc1cc(N/N=C/c2cccc(Br)c2)nc2ccccc12	none
CC(=O)c1cccc(-c2ccnc3c2CC(C(=O)NCc2ccc(F)c(F)c2)O3)c1 (stereo not given)	none (no result: DAX1 inh-2)
C=CCN1C=CC(=C/C=C(/C#N)C(=O)OCC)C=C1	hgDAF12 agonist 16, hcDAF12 agonist 5.6 | hgDAF12 ag 16 | LXRb DAF12 ctr inactive
C=CCN1C(=O)[C@@H](CC(=O)N2CCSCC2)[C@]2(C(=O)OC)CCCCC=C12	hgDAF12 agonist 17 (no result: FXN GAA850 act, DAX1 inh-2) | hgDAF12 ag inactive | LXRb DAF12 ctr inactive
COc1ccc(/C=C2\SC(=O)N(CCc3nnc(N)s3)C2=O)cc1	hgDAF12 agonist 16, DAX1 inh-1 4.1 | hgDAF12 ag inactive | LXRb DAF12 ctr inactive
Nc1ccc2nc(CCc3ccccc3)[nH]c2c1	none
O=C(NCc1ccc(N2CCCC2=O)cc1)c1cccc(Cl)c1	none
O=C(NN1C(=O)c2ccccc2NC1c1ccco1)c1ccc(Br)cc1 (stereo not given)	none
CCCCNC(=O)C1(C)CCCCN1C(=O)c1ccc2c(c1)CCO2 (stereo not given)	none (no result: DAX1 inh-2)
CC(=Nc1ccc(C)cc1C)c1sc2ccccc2c1O	ssDAF-12 act 1.9, hgDAF12 agonist 21, DAX1 inh-1 4.2, DAX1 inh-2 5.8, hcDAF12 agonist 5.7 | hgDAF12 ag 24 | LXRb DAF12 ctr inactive
Fc1ccc(/C=N/Nc2nccnc2Cl)cc1	hgDAF12 agonist 14, DAX1 inh-2 6.1 | hgDAF12 ag inactive | LXRb DAF12 ctr inactive
CCC(=O)Nc1cccc(-c2ccc(N3CCC(C)CC3)nn2)c1	ssDAF-12 act 1.0, hgDAF12 agonist 18, hcDAF12 agonist 5.8 | hgDAF12 ag 13 | LXRb DAF12 ctr inactive
COc1ccc(S[C@]2(C(=O)N(C)C)CC(=O)N(C(=O)CCc3ccccc3)[C@@H]2c2ccc(OC)cc2)cc1	none (no result: FXN GAA850 act, DAX1 inh-2)
CCOC(=O)C1C(c2cccs2)NC(=O)NC1(O)C(F)(F)F (stereo not given)	hgDAF12 agonist 24 | hgDAF12 ag inactive | LXRb DAF12 ctr inactive
O=C(NCCC1=CCCCC1)Nc1ccc2nsnc2c1	hgDAF12 agonist 20, DAX1 inh-1 3.8, hcDAF12 agonist 5.9 | hgDAF12 ag 14 | LXRb DAF12 ctr inactive
O=C1CCN(C(=O)c2ccc(Cl)cc2)N1	none
O=C(NCc1ccco1)C1CCCN(S(=O)(=O)c2ccccc2F)C1 (stereo not given)	none (no result: FXN GAA850 act, DAX1 inh-2)
CC(C)(C)c1ccc(-c2noc(-c3ccno3)n2)cc1	ssDAF-12 act 0.9, hgDAF12 agonist 13, DAX1 inh-2 8.3 | hgDAF12 ag 15 | LXRb DAF12 ctr inactive
CCOC(=O)C1CCN(C(=O)C(C)(C)NC(=O)Nc2ccc(OC)c(Cl)c2)CC1	none (no result: DAX1 inh-1, FXN GAA850 act, DAX1 inh-2)
Nc1nc2ccccc2n1C(=O)CCc1ccccc1	hgDAF12 agonist 14, DAX1 inh-2 5.0 | hgDAF12 ag 18 | LXRb DAF12 ctr inactive
